Compound activity deposited in PubChem by National Center for Advancing Translational Sciences (NCATS).
The full list was thinned out, with hits kept by preference.
FLuc inh: blocks Photinus pyralis firefly luciferase activity | P08659 | purified firefly luciferase, luminescence, 8 min | Potency, µM (doses to about 57.1 µM), for the others: at the top dose activity change, negative = inhibition, hits mostly inhibitors | hit rate 2.2% among 72,000; further: potency means the concentration at half of the fitted maximal effect; on the % scale 0 is the no-effect control and ±100 the full control effect; nearly all actives have a fitted effect of over 40% in size
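qHTS concentration-response profiling: light output of P. pyralis luciferase with luciferin and 10 uM ATP, imidazole buffer pH 7.2. Read by luminescence after 8-min room-temperature incubation.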
IkB sig inh: IkB pathway inhibition in ABC-DLBCL cells | ABC-DLBCL IkBa-CBG/CBR dual luciferase ratio, 4 h; response scale: scaled: untreated 0%, proteasome inhibitor 100% | Potency, µM (series often up to 57.1 µM), without a hit: at the highest dose IkBa stabilization activation | hit rate 0.04% among 110,000 | AID 445; active means well fitted curve in the direction sought with a large enough effect in the signal ratio, not every such curve was filed as active; inconclusive means small, poorly fitted or top-dose-only effect, or a change in a side signal; the % refers to the signal ratio;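 further: potency means the concentration at half of the fitted maximal effect; the direction sought is a rising ratio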
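Curves were fitted separately to fusion (green), unfused (red) and ratio luminescence, then classed by r2, magnitude and activity. Cells: OCI-Ly3, 4 h compound plus doxycycline at 37C; 10 uM MG-132 defined full response.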
Hsp90 Hop PPI: changes Hsp90-Hop TPR2A binding signal, up or down; AlphaScreen TPR2A-His6 binding biotin-Hsp90 C-terminal peptide; Potency, µM (top dose mostly 57 µM), for the others: at the top dose activity change, negative = inhibition; hit rate 0.44% among 71,000; AID 595; active means well fitted curve in either direction with a large enough effect; inconclusive means small, poorly fitted or top-dose-only effect, or another doubt; further: potency means the concentration at half of the fitted maximal effect; on the % scale 0 is the no-effect control and ±100 the full control effect
IMPase inh: cell-permeable inhibitors of inositol monophosphatase (IMPase); AID 901; P97697; inhibition (IP1 accumulation), % at 46.1 µM; 120,000 tested, under 10 active; CHO-M1 cells, IP1 accumulation, HTRF TR-FRET ratio; active means well fitted curve in the direction sought with a large enough effect in the signal ratio, not every such curve was filed as active; inconclusive means small, poorly fitted or top-dose-only effect, or a change in a side signal; inactive means no such curve, though single readings can be large or run the other way; the % refers to the signal ratio;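 further: cells stimulated with carbachol in lithium chloride buffer; plate controls were DMSO basal wells for no effect and reference inhibitor wells for full effect; higher means more IMPase inhibition seen as more IP1 and lower FRET ratio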
Target sequence (P97697 whole entry, looked up): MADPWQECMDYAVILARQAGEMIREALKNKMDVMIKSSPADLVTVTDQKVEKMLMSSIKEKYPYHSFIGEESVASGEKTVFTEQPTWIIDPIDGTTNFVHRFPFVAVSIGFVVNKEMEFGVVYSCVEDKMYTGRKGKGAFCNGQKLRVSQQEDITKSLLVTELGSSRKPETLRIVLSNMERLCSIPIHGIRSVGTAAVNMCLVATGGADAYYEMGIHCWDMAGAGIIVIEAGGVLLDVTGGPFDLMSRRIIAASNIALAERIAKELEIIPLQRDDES
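Elevated IP1 in lysates lowers TR-FRET signal (665/620 ratio and 620 channel reported). Cells were CHO-M1, given carbachol (50 uM as added) plus 50mM LiCl, pH 7.4, 30 min, 37C; compounds titrated up to 46 uM; AC50 by Hill equation.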
p53ts 32C tox: cytotoxicity in p53ts cells at permissive temperature; H1299-p53A138V at 32C, ATP luminescence viability, 24 h; Potency, µM (series often up to 46.1 µM), for the others: at the highest dose activity change, negative = cytotoxicity, usual class: cytotoxic; hit rate 0.93% among 130,000; AID 924;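 further: potency means the concentration at half of the fitted maximal effect; 0% = DMSO and -100% = full killing by reference compound; nearly all actives have a fitted effect of over 55% in size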
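H1299-p53 A138V cells (temperature-sensitive p53) exposed 24 h to up to 46 uM compound at 32C, where p53 is wild-type in conformation. Viability read as ATP luminescence and normalised to DMSO and 100 uM tamoxifen. AC50 fitted with the Hill equation.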
p53ts 39C kill: cytotoxicity in p53ts cells at nonpermissive temperature; Potency, µM (titrated, usually from 46.1 µM), without a hit: top-dose activity change, negative = cell killing, usual class: cytotoxic; AID 902; hit rate 1.5% among 130,000; H1299-p53A138V viability at 39C, ATP luminescence, 24 h; further: potency means the concentration at half of the fitted maximal effect; on the % scale 0 is the no-effect control and ±100 the full control effect; nearly all actives have a fitted effect of over 55% in size
Active calls of the source: *; ? = inconclusive; nt = not tested or not shown; [ ] = dose if it differs, or a comment. Unless noted, the call rests on the fitted dose curve; in most records, active means well fitted curve in the direction sought with a large enough effect; inconclusive means small, poorly fitted or top-dose-only effect, or another doubt; inactive means no such curve, though single readings can be large; an effect the other way counts as inactive or inconclusive.

SMILES	FLuc inh	IkB sig inh	Hsp90 Hop PPI	IMPase inh	p53ts 32C tox	p53ts 39C kill
Cc1cc(C)c2sc(N3CCN(C(=O)C4CC4)CC3)nc2c1	nt	-5%	nt	nt	?	7.9µM*
CN(C)c1ccc(N/C=C/C(=O)c2ccccc2)cc1	0.32µM*	?	?	11	5µM*	13µM*
CCOC(=O)c1ccc(NC(=O)C(CC)Sc2nncn3c2cc2oc(C)cc23)cc1 (stereo not given)	nt	?	nt	nt	9%	-1%
CC(C)c1cnc2c(c1SCc1cccc(F)c1)c(=O)n(C)c(=O)n2C	nt	?	nt	nt	4%	-9%
CCOc1ccc(C(=O)Nc2cc(C)on2)cc1	10µM*	-1%	-2%	-4	2.5µM*	3.2µM*
Nc1nc(CSc2ncn(-c3ccccc3)n2)cs1	25µM*	?	-2%	1	-17%	-6%
Cc1c(C(=O)Nc2cccc(C(F)(F)F)c2)oc2ccc3c(c12)C(=O)CC(C)(C)O3	nt	-1%	nt	nt	-29%	16µM*
CCCCCCCCCCCCCCCCOC[C@@H](COCC(F)(F)F)OP(=O)(O)OCO	2%	-6%	-3%	nt	nt	nt
CCN1C=CC(=C2C(=O)c3ccccc3C2=O)C=C1	0.32µM*	?	-4%	-2	0.25µM*	0.25µM*
CC(=O)[C@@H]1CC[C@@H]2[C@@H]3CC=C4C[C@H](OS(=O)(=O)O)CC[C@@]4(C)[C@H]3CC[C@]21C	-3%	1%	-3%	-1	6%	17%
CCc1ccc2nc(N3CCC(C(=O)NCCC(C)C)CC3)sc2c1	nt	?	nt	nt	?	16µM*
O=C(/C=C\Nc1cccc(F)c1)c1ccc2c(c1)OCO2	0.4µM*	?	-6%[11 µM]	-1	4µM*	10µM*
COc1cc(NC(=O)C2CCN(S(=O)(=O)c3c(C)noc3/C=C/c3ccccc3F)CC2)cc(OC)c1OC	nt	?	nt	nt	-5%	-18%
Cc1ccc2c(c1)cc(C(=O)NCc1ccc(F)cc1)n2C	nt	-2%	nt	nt	?	-1%
Brc1ccc(-c2nn3c(-c4ccncc4)nnc3s2)o1	2%	0%	-3%	-1	4%	16%
O=C(Nc1ccc(Cl)cc1)c1cc(S(=O)(=O)NC2CCCCCC2)ccc1F	nt	?	nt	nt	4%	13µM*
CC(C)[C@@H](CC(=O)N[C@@H]1CCNC[C@H]1C(=O)N[C@H](CC(=O)N[C@@H](CCC(=O)O)CC(=O)O)Cc1ccccc1)NC(=O)C[C@H](Cc1c[nH]c2ccccc12)NC(=O)[C@@H]1CCCC[C@H]1N	nt	0%	32µM*	nt	nt	nt
Clc1cc2c(c(CSC3=NCN(CC4CC4)CN3)c1)OCOC2	1%[11.4 µM]	1%[11.4 µM]	1%[11 µM]	nt	5%[9.22 µM]	-10%[9.22 µM]
Cc1ccc(CSc2nc3ccncc3n2Cc2nc(-c3ccccc3C)oc2C)cc1	nt	3%	nt	nt	13µM*	7.9µM*
C[C@@]12CCC(=O)C=C1CC[C@H]1[C@@H]2[C@@H](O)C[C@]2(C)[C@@H]1CC[C@@]2(O)C(=O)CO	3%[11.4 µM]	?	-1%[11 µM]	nt	nt	nt
O=c1[nH]c(SCc2c(Cl)c(Cl)c(Cl)c(Cl)c2Cl)nc(=S)[nH]1	3%[11.4 µM]	0%[11.4 µM]	0%[11 µM]	nt	-15%[9.22 µM]	-1%[9.22 µM]
O=C(Nc1ccc2c(c1)OCO2)c1cccc(F)c1	?	4%	-3%	7	?	-27%
Cc1ccc2cc3c(N)c(C(=O)N4CCOCC4)sc3nc2c1	13µM*	?	-2%	14	?	?
CC1=CC(=C2C(=O)c3ccccc3C2=O)C=C(C)O1	-6%	-2%	-6%	4	-11%	-10%
COc1ccccc1NC(=O)CSc1nncn2c1cc1sccc12	nt	?	nt	nt	1%	-2%
SMILES	FLuc inh	IkB sig inh	Hsp90 Hop PPI	IMPase inh	p53ts 32C tox	p53ts 39C kill
CC(C)N=Cc1c(O)[nH]c2ccccc12	nt	nt	nt	6	nt	nt
Nc1ccc2nc(-c3cc(Cl)c(N)c(Cl)c3)[nH]c2c1	nt	nt	nt	7	14µM*	?
CCOc1ccc(-c2cc(C(=O)NCCc3ccccc3)c3c(-c4ccc(C)cc4)[nH]nc3n2)cc1	nt	-1%	nt	nt	-12%	16µM*
O=C(Nc1ccc(NC(=O)c2ccco2)nc1)c1ccccn1	10µM*	?	-4%	?	13µM*	13µM*
O=C(Nc1nc(-c2ccc3c(c2)OCO3)cs1)C1CC1	13µM*	3%	-1%	4	-19%	-4%
CCC[C@H](Sc1nc(N)nc2nc[nH]c12)C(=O)O	2%[11.4 µM]	1%[11.4 µM]	4%[11 µM]	nt	4%[9.22 µM]	2%[9.22 µM]
COc1ccc(C2C3=C(N=C4SCC(=O)N42)c2ccccc2CC3)cc1 (stereo not given)	25µM*	0%	-5%	?	12%	7%
Cc1ccccc1CNC(=O)CCCn1c(=O)c2cccn2c2ccccc21	nt	0%	nt	nt	6%	32%
Cn1cc(S(=O)(=O)Nc2cccc(F)c2)c(=O)n(C)c1=O	nt	nt	nt	-12	nt	nt
O=C(Nc1nnc(-c2ccco2)s1)c1ccccc1	-29%	?	-2%	2	?	?
COc1cc(O)c(C(=O)/C=C/c2ccc(OC)c(O)c2)c(OC)c1	nt	nt	nt	nt	10µM*	63%
COc1ccc(C(=O)Oc2ccc(/C=N/O)cc2)cc1	13µM*	7%	2%	1	8%	-7%
Cn1cc(S(=O)(=O)N2CCOCC2)cc1C(=O)Nc1ccc(Cl)c(C(F)(F)F)c1	nt	1%	nt	nt	-7%	-10%
COc1ccc(NC(=O)C=C(C)C)cc1Cl	20µM*	0%	?	24	?	?
Cc1nc(Nc2nc3ccccc3o2)nc2c1CCC2	7.9µM*	13%	0%	9	13µM*	16µM*
O=C1CCNc2cc3ccccc3cc21	-11%	?	-21%	6	?	16µM*
COc1ccccc1NC(=O)Nc1ccc2c(c1)OCCO2	13µM*	?	-8%	2	10µM*	13µM*
CCCCCCCC/C=C\CCCCCCCC(=O)NCCc1ccc(O)c(O)c1	-5%	59%	?	9	?	13µM*
Cc1ccc(C)c(N2C(=O)N(C)c3ccccc3S2(=O)=O)c1	nt	-1%	nt	nt	6%	-8%
O=C(Nc1ccc([N+](=O)[O-])cc1Cl)c1cc(Cl)ccc1O	?	?	-6%[26 µM]	6[20.6 µM]	?	4µM*
COc1ccc(-c2cc(-c3ccc(OC)cc3)[nH]n2)cc1	16µM*	?	-2%	9	13%	7%
C=C(CC1([C@@H](NP(=O)(c2ccccc2)c2ccccc2)[C@H]2C[C@@H]2CCCC)CC1)c1ccccc1	nt	nt	-4%	nt	8%	25µM*
O=C(Nc1ccc(N2CCOCC2)cc1N1CCOCC1)c1cccs1	nt	nt	nt	-1	nt	nt
CC(=O)c1c(C)[nH]c(C(=O)Nc2cc(C)cc(C)c2)c1C	nt	nt	nt	1	nt	nt
COc1ccc(-n2ccnc(NCCc3ccc(S(N)(=O)=O)cc3)c2=O)cc1	nt	-2%	nt	nt	5%	-14%
